Source: PubChem BioAssay (EPA / NIEHS)
Records with an inconclusive call do not appear. Activity calls are given as the source filed them. How the source made its calls: active means hit-call score of the fitted dose curve at least 0.9, where 1 is the maximum; inconclusive means response in the unintended direction; inactive means score below 0.9.

How the values were obtained:
[1] = TOX21_p53_BLA_p2_viability: Viability Assessment in the Tox21 HCT-116 p53 Agonism Beta-lactamase Assay, Phase 2 (AID 2283591);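 further: compound exposure lasted 16 h at 37 °C; actives lower the ATP signal meaning cytotoxicity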
In short: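 Cytotoxicity readout: CellTiter-Glo ATP luminescence, 30 min at room temperature, after the beta-lactamase read. Cells were HCT116 exposed 16 h at 37C to compounds pin-transferred at 217-fold dilution from DMSO stocks.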

[2] = TOX21_p53_BLA_p3_viability: Viability Assessment in the Tox21 HCT-116 p53 Agonism Beta-lactamase Assay, Phase 3 (AID 2283593);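 further: cells exposed to compound for 16 h before reading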
In short: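 Cellular ATP was quantified by CellTiter-Glo luminescence, read after 30 min at room temperature. Beforehand, HCT116 cells (4000/well) received compound 5 h post-seeding, 217-fold diluted from DMSO, then incubated 16 h at 37C.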

[3] = TOX21_p53_BLA_p4_viability: Viability Assessment in the Tox21 HCT-116 p53 Agonism Beta-lactamase Assay, Phase 4 (AID 2283597);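 further: hits lower the luminescence signal meaning cytotoxicity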
In short: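 Cells plated, 5 h pre-incubation; DMSO compounds pinned (217-fold dilution); 16 h, 37C/5% CO2; CCF4-AM 2 h RT; CellTiter-Glo 30 min RT; luminescence read.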

[4] = TOX21_p53_BLA_p5_viability: Viability Assessment in the Tox21 HCT-116 p53 Agonism Beta-lactamase Assay, Phase 5 (AID 2283600)
In short: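 4000 cells/well; 5 h pre-incubation; DMSO compounds pin-transferred, 217-fold dilution; 16 h, 37C/5% CO2; CCF4-AM 2 h RT; CellTiter-Glo 30 min RT; luminescence.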

[5] = target: Cellular tumor antigen p53 (Homo sapiens) (UniProt P04637); assay: TOX21_p53_BLA_p5_ratio: Tox21 HCT-116 p53 Agonism Beta-lactamase Assay, Ratio, Phase 5 (AID 2283599)
Chain of Cellular tumor antigen p53 (Homo sapiens) (P04637 whole entry, looked up): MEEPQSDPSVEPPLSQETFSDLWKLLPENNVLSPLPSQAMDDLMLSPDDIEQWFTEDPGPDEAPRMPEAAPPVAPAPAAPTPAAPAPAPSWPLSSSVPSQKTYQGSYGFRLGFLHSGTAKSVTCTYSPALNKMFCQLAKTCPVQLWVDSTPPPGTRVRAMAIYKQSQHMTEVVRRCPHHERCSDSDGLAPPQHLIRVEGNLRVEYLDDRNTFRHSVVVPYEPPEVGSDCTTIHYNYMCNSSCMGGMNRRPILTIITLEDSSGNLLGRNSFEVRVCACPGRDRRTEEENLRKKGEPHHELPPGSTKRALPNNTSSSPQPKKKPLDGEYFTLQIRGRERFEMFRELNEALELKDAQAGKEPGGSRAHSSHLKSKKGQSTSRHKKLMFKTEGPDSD
In short: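 Beta-lactamase reporter ratio (blue 460 nm over green 530 nm, 405 nm excitation) after 2 h CCF4-AM loading, in HCT-116 cells exposed 16 h at 37 C to compounds pinned at 217-fold dilution. Increases relative to DMSO baseline scored.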

[6] = target: Cellular tumor antigen p53 (Homo sapiens) (UniProt P04637); assay: TOX21_p53_BLA_p4_ratio: Tox21 HCT-116 p53 Agonism Beta-lactamase Assay, Ratio, Phase 4 (AID 2283601)
In short: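 Signal is the blue/green (460nm/530nm) ratio of cleaved versus uncleaved CCF4-AM substrate, read after 2 h substrate loading. Cells were HCT116 carrying the p53-responsive beta-lactamase reporter, dosed 16 h at 37C, 5% CO2; CellTiter-Glo measured in parallel.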

Measured: outcome

CCOC(=O)OCC/C(SC(=O)OCC)=C(\C)N(C=O)Cc1cnc(C)nc1N
inactive: [1] | [2] | [3] | [4]

CCCC(=O)O[C@]1(C(=O)COC(C)=O)CC[C@H]2[C@@H]3C[C@H](F)C4=CC(=O)C=C[C@]4(C)[C@@]3(F)[C@@H](O)C[C@@]21C
not listed: [4]
inactive: all other assays above

O=C1O[C@H]2[C@H](O)[C@@H]1OC(O)[C@H]2O (some centres undefined)
not listed: [5]
inactive: all other assays above
